# Assay results from PubChem BioAssay AID1159580 (chemical genetic matrix, 2015).
# Where “and” joins values, the source holds several entries; their conditions need not be identical. Equal entries are not always repeated. The campaign covered roughly 5,500 compounds. About 2,000 (36%) were called active. Roughly 18% stayed inconclusive and do not appear here. The list shows a part of the results. Values without a mark were called inactive. Cut-off read from the data, not from the text of the source: active = normalized growth mostly below about 0.91 (no sharp cut-off); inconclusive = no clear call, values can overlap the other calls; inactive = mostly above about 0.92.
# Test: chemical genetic growth profiling, strain panel (AID 1159580);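 note: tested at 20 µM; growth read once vehicle control cultures reached saturation at 30 °C; 1 = growth at the plate median or of vehicle wells; lower values mean less growth of the strain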
# Details: S. cerevisiae deletion strains, growth OD
smiles,measurement,setting,value
CC1(C)C(=O)C=C[C@@]2(C)C1=C(O)C(=O)[C@]1(C)C2CC[C@@]2(C)[C@H](c3ccoc3)C[C@H]3O[C@]321 (stereo not given in full),normalized growth,"locus YAL021C, strain ccr4, hits give low values",0.995
same,normalized growth,"locus YAL026C, strain drs2, hits give low values",0.893 (active)
same,normalized growth,"locus YAL030W, strain snc1, hits give low values",0.96
same,normalized growth,"locus YBL061C, strain skt5, hits give low values",0.884 (active)
same,normalized growth,"locus YBR009C, strain hhf1, hits give low values",0.672 (active)
same,normalized growth,"locus YBR021W, strain FUR4, hits give low values",0.996
same,normalized growth,"locus YBR023C, strain chs3, hits give low values",0.908 (active)
same,normalized growth,"locus YBR171W, strain sec66, hits give low values",0.916
same,normalized growth,"locus YBR229C, strain ROT2, hits give low values",0.923
same,normalized growth,"locus YBR231C, strain swc5, hits give low values",0.901 (active)
same,normalized growth,"locus YBR279W, strain paf1, hits give low values",0.908 (active)
same,normalized growth,"locus YCL011C, strain gbp2, hits give low values",0.827 (active)
same,normalized growth,"locus YCL016C, strain dcc1, hits give low values",0.901 (active)
same,normalized growth,"locus YCL029C, strain bik1, hits give low values",0.879 (active)
same,normalized growth,"locus YCL061C, strain MRC1, hits give low values",0.897 (active)
same,normalized growth,"locus YCL069W, strain vba3, hits give low values",0.959
same,normalized growth,"locus YCR088W, strain abp1, hits give low values",0.962
same,normalized growth,"locus YDL005C, strain med2, hits give low values",0.957
same,normalized growth,"locus YDL035C, strain GPR1, hits give low values",0.641 (active)
same,normalized growth,"locus YDL040C, strain nat1, hits give low values",0.957
same,normalized growth,"locus YDL074C, strain BRE1, hits give low values",0.377 (active)
same,normalized growth,"locus YDL101C, strain DUN1, hits give low values",0.786 (active)
same,normalized growth,"locus YDL134C, strain PPH21, hits give low values",0.608 (active)
same,normalized growth,"locus YDL185W, strain tfp1, hits give low values",0.955
same,normalized growth,"locus YDL192W, strain arf1, hits give low values",0.743 (active)
same,normalized growth,"locus YDR001C, strain nth1, hits give low values",0.967
same,normalized growth,"locus YDR069C, strain doa4, hits give low values",0.99
same,normalized growth,"locus YDR101C, strain arx1, hits give low values",0.843 (active)
same,normalized growth,"locus YDR137W, strain rgp1, hits give low values",0.602 (active)
same,normalized growth,"locus YDR159W, strain sac3, hits give low values",0.549 (active)
same,normalized growth,"locus YDR162C, strain NBP2, hits give low values",0.226 (active)
same,normalized growth,"locus YDR195W, strain ref2",0.785 (active)
same,normalized growth,"locus YDR297W, strain sur2, hits give low values",0.869 (active)
same,normalized growth,"locus YDR318W, strain mcm21, hits give low values",0.762 (active)
same,normalized growth,"locus YDR334W, strain swr1, hits give low values",0.965
same,normalized growth,"locus YDR335W, strain msn5, hits give low values",0.969
same,normalized growth,"locus YDR388W, hits give low values",0.982
same,normalized growth,"locus YDR392W, strain spt3, hits give low values",0.219 (active)
same,normalized growth,"locus YDR502C, strain sam2, hits give low values",0.833 (active)
same,normalized growth,"locus YEL003W, strain gim4, hits give low values",0.851 (active)
same,normalized growth,"locus YEL037C, strain rad23, hits give low values",0.966
same,normalized growth,"locus YEL061C, strain CIN8 (second series), hits give low values",0.95
same,normalized growth,"locus YER015W, strain faa2, hits give low values",0.902 (active)
same,normalized growth,"locus YER016W, strain bim1, hits give low values",0.934
same,normalized growth,"locus YER110C, hits give low values",0.978
same,normalized growth,"locus YER111C, strain swi4, hits give low values",0.925
same,normalized growth,"locus YER155C, strain BEM2 (second series), hits give low values",0.814 (active)
same,normalized growth,"locus YER155C, strain BEM2, hits give low values",0.57 (active)
same,normalized growth,"locus YER167W, strain BCK2, hits give low values",0.768 (active)
same,normalized growth,"locus YFR010W, strain ubp6, hits give low values",0.95
same,normalized growth,"locus YGL078C, strain dbp3, hits give low values",0.934
same,normalized growth,"locus YGL086W, strain mad1, hits give low values",0.767 (active)
same,normalized growth,"locus YGL167C, strain pmr1, hits give low values",0.954
same,normalized growth,"locus YGL173C, strain kem1, hits give low values",0.872 (active)
same,normalized growth,"locus YGL227W, strain vid30, hits give low values",0.949
same,normalized growth,"locus YGL240W, strain doc1, hits give low values",0.916
same,normalized growth,"locus YGL248W, strain PDE1, hits give low values",0.766 (active)
same,normalized growth,"locus YGL253W, strain hxk2, hits give low values",0.871 (active)
same,normalized growth,"locus YGR078C, strain PAC10, hits give low values",0.513 (active)
same,normalized growth,"locus YGR135W, strain pre9, hits give low values",0.854 (active)
same,normalized growth,"locus YGR252W, strain gcn5, hits give low values",0.734 (active)
same,normalized growth,"locus YHR013C, strain ard1, hits give low values",0.842 (active)
same,normalized growth,"locus YHR027C, strain rpn1, hits give low values",0.917 (active)
same,normalized growth,"locus YHR030C, strain SLT2, hits give low values",0.697 (active) and 0.536 (active)
same,normalized growth,"locus YHR079C, strain IRE1 (second series), hits give low values",0.972
same,normalized growth,"locus YHR079C, strain IRE1, hits give low values",0.821 (active)
same,normalized growth,"locus YHR094C, strain hxt1, hits give low values",0.975
same,normalized growth,"locus YHR129C, strain ARP1, hits give low values",0.613 (active)
same,normalized growth,"locus YHR142W, strain chs7, hits give low values",0.8 (active)
same,normalized growth,"locus YHR200W, strain rpn10, hits give low values",0.951
same,normalized growth,"locus YIL066C, strain RNR3, hits give low values",0.381 (active)
same,normalized growth,"locus YIL073C, strain SPO22, hits give low values",0.868
same,normalized growth,"locus YIL125W, strain kgd1, hits give low values",0.928 (active)
same,normalized growth,"locus YIR030C, strain dcg1, hits give low values",0.907 (active)
same,normalized growth,"locus YJL092W, strain hpr5, hits give low values",0.961
same,normalized growth,"locus YJL095W, strain BCK1 (second series), hits give low values",0.777 (active)
same,normalized growth,"locus YJL095W, strain BCK1, hits give low values",0.363 (active) and 0.62 (active)
same,normalized growth,"locus YJL115W, strain asf1, hits give low values",0.969
same,normalized growth,"locus YJL129C, strain trk1, hits give low values",0.776 (active)
same,normalized growth,"locus YJL134W, strain LCB3, hits give low values",0.966
same,normalized growth,"locus YJL154C, strain vps35, hits give low values",0.977
same,normalized growth,"locus YJL164C, strain tpk1, hits give low values",0.838 (active)
same,normalized growth,"locus YJL166W, strain qcr8, hits give low values",0.748 (active)
same,normalized growth,"locus YJL168C, strain set2, hits give low values",0.985
same,normalized growth,"locus YJL187C, strain SWE1 (second series), hits give low values",0.808 (active)
